Substitutions are numbered along the chain they refer to.
What was measured:
Test in all cases: yeast three-hybrid, YBZ-1, SC-Leu-His + 0.5 mM 3-AT, 4 days
Conditions in all cases: tags: N-Gal4 AD-HA kept; label: inside an RPR1-promoter hybrid RNA with tandem MS2 sites; ssRNA
[1] = target: PUM1 PUF domain R4-APT (Homo sapiens, UniProt Q14671 828-1176, N971A;H972P;Q975T)
Summary of the method: (§1)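 Repeat regions from input (SC-Leu) and selection (SC-Leu-His + 0.5 mM 3-AT) plates were PCR-amplified and Illumina-sequenced after four days of growth. The cells were strain YBZ-1 with a LexA–MS2 coat fusion and a HIS3 reporter, co-expressing Pumilio-1 PUF domain libraries and matching RNA elements from a centromeric plasmid. The interaction score is the log change in variant frequency from input to selection, taken in log2 with a pseudocount of 1 for absent variants.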

[2] = target: PUM1 PUF domain R4-VNN (Homo sapiens, UniProt Q14671 828-1176, N971V;H972N;Q975N)
Summary of the method: as §1

[3] = target: PUM1 PUF domain R4-DHC (Homo sapiens, UniProt Q14671 828-1176, N971D;Q975C)
Summary of the method: as §1

[4] = target: PUM1 PUF domain R3-ATE (Homo sapiens, UniProt Q14671 828-1176, C935A;R936T;Q939E)
Summary of the method: as §1

[5] = target: PUM1 PUF domain R5-RGS (Homo sapiens, UniProt Q14671 828-1176, C1007R;R1008G;Q1011S)
Summary of the method: as §1

[6] = target: PUM1 PUF domain R5-KSV (Homo sapiens, UniProt Q14671 828-1176, C1007K;R1008S;Q1011V)
Summary of the method: as §1

[7] = target: PUM1 PUF domain R5-KST (Homo sapiens, UniProt Q14671 828-1176, C1007K;R1008S;Q1011T)
Summary of the method: as §1

[8] = target: PUM1 PUF domain R5-RPD (Homo sapiens, UniProt Q14671 828-1176, C1007R;R1008P;Q1011D)
Summary of the method: as §1

[9] = target: PUM1 PUF domain R5-RNW (Homo sapiens, UniProt Q14671 828-1176, C1007R;R1008N;Q1011W)
Summary of the method: as §1

[10] = target: PUM1 PUF domain R8-QFQ (Homo sapiens, UniProt Q14671 828-1176, N1122Q;Y1123F)
Summary of the method: as §1

[11] = target: T1, PUM1 PUF domain R6-LYS (Homo sapiens, UniProt Q14671 828-1176, N1043L;Q1047S)
T1 sequence: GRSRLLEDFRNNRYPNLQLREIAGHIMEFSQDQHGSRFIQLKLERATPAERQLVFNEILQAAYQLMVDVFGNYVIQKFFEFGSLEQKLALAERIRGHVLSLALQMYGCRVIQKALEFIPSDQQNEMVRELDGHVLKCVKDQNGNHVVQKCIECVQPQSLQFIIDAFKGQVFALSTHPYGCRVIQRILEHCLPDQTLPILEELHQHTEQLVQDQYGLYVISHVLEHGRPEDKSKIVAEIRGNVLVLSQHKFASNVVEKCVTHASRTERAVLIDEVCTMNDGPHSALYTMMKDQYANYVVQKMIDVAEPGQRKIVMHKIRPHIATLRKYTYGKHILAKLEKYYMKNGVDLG
Summary of the method: as §1

[12] = target: PUM1 PUF domain R3-TWW (Homo sapiens, UniProt Q14671 828-1176, C935T;R936W;Q939W)
Summary of the method: as §1

[13] = target: PUM1 PUF domain R3-APL (Homo sapiens, UniProt Q14671 828-1176, C935A;R936P;Q939L)
Summary of the method: as §1

[14] = target: PUM1 PUF domain R4-SRL (Homo sapiens, UniProt Q14671 828-1176, N971S;H972R;Q975L)
Summary of the method: as §1

[15] = target: PUM1 PUF domain R4-YRL (Homo sapiens, UniProt Q14671 828-1176, N971Y;H972R;Q975L)
Summary of the method: as §1

[16] = target: PUM1 PUF domain R5-QRK (Homo sapiens, UniProt Q14671 828-1176, C1007Q;Q1011K)
Summary of the method: as §1

[17] = target: PUM1 PUF domain R8-RHG (Homo sapiens, UniProt Q14671 828-1176, N1122R;Y1123H;Q1126G)
Summary of the method: as §1

[18] = target: T2, PUM1 PUF domain R6-RFC (Homo sapiens, UniProt Q14671 828-1176, N1043R;Y1044F;Q1047C)
T2 sequence: T1 sequence with L216R, Y217F, S220C
Summary of the method: as §1

How did the binding signal [1] turn out when “GGCUAGAACUAGUGGAUCCCCCGGCGCCCGGCGGCUCGAGCCCGGGUAAGUGUAUAUAGUCUGCAUGCCGCCGGGCGCCAUGCCUGCAGGUCGACUCUAGAAAACAUG” was run?
The binding signal was 2.95 log2 enrichment (interaction score).

And the binding signal [2]?
Its binding signal is 3.82 log2 enrichment (interaction score).

And the binding signal [3]?
The binding signal was 6.39 log2 enrichment (interaction score).

“GGCUAGAACUAGUGGAUCCCCCGGCGCCCGGCGGCUCGAGCCCGGGUAAGUGUAAGUAGUCUGCAUGCCGCCGGGCGCCAUGCCUGCAGGUCGACUCUAGAAAACAUG” was tested. Which binding signal [4] did it give?
The binding signal was 3.33 log2 enrichment (interaction score).

Which results are given for “GGCUAGAACUAGUGGAUCCCCCGGCGCCCGGCGGCUCGAGCCCGGGUAAGUGUCAAUAGUCUGCAUGCCGCCGGGCGCCAUGCCUGCAGGUCGACUCUAGAAAACAUG”?
binding signal [5]: 2.45 log2 enrichment (interaction score); binding signal [6]: 3.48 log2 enrichment (interaction score); binding signal [7]: 4.03 log2 enrichment (interaction score); binding signal [8]: 3.41 log2 enrichment (interaction score); binding signal [9]: 0.29 log2 enrichment (interaction score)

Which results are given for “GGCUAGAACUAGUGGAUCCCCCGGCGCCCGGCGGCUCGAGCCCGGGUAAGUGUAAAUAGUCUGCAUGCCGCCGGGCGCCAUGCCUGCAGGUCGACUCUAGAAAACAUG”?
binding signal [1]: 4.02 log2 enrichment (interaction score); binding signal [10]: 2.91 log2 enrichment (interaction score); binding signal [3]: 3.99 log2 enrichment (interaction score); binding signal [11]: 4.98 log2 enrichment (interaction score); binding signal [12]: 3.61 log2 enrichment (interaction score); binding signal [13]: 3.04 log2 enrichment (interaction score); binding signal [14]: 3.87 log2 enrichment (interaction score); binding signal [15]: 3.01 log2 enrichment (interaction score); binding signal [16]: 2.97 log2 enrichment (interaction score); binding signal [17]: 4.31 log2 enrichment (interaction score); binding signal [18]: 4.13 log2 enrichment (interaction score)

With “GGCUAGAACUAGUGGAUCCCCCGGCGCCCGGCGGCUCGAGCCCGGGUAAGUGUACAUAGUCUGCAUGCCGCCGGGCGCCAUGCCUGCAGGUCGACUCUAGAAAACAUG” as the sequence, how does the binding signal [3] read?
Its binding signal is 4.45 log2 enrichment (interaction score).

Which results are given for “GGCUAGAACUAGUGGAUCCCCCGGCGCCCGGCGGCUCGAGCCCGGGUAAGUGUUAAUAGUCUGCAUGCCGCCGGGCGCCAUGCCUGCAGGUCGACUCUAGAAAACAUG”?
binding signal [5]: 2.13 log2 enrichment (interaction score); binding signal [6]: 2.74 log2 enrichment (interaction score); binding signal [7]: 2.74 log2 enrichment (interaction score); binding signal [8]: 2.4 log2 enrichment (interaction score); binding signal [9]: 2.82 log2 enrichment (interaction score)

With “GGCUAGAACUAGUGGAUCCCCCGGCGCCCGGCGGCUCGAGCCCGGGUAAGCGUAAAUAGUCUGCAUGCCGCCGGGCGCCAUGCCUGCAGGUCGACUCUAGAAAACAUG” as the sequence, how does the binding signal [17] read?
Its binding signal is 4.32 log2 enrichment (interaction score).
